In publication PMC7862700, “An all-to-all approach to the identification of sequence-specific readers for epigenetic DNA modifications on cytosine”:

Key:
Test in all cases: DAPPL (digital affinity profiling via proximity ligation, sequencing); 10 mM Tris-HCl pH 7.5, 50 mM NaCl, 1 mM DTT, 4% glycerol, room temperature, 30 min; GST-TFs on glutathione beads, 16-mer random dsDNA library, 0.1% formaldehyde crosslink after washing; high values mean tight binding
Conditions in all cases: protein: recombinant; tags: N-terminal GST; dsDNA, one strand shown
[1] = biological target: T1, ERF (Homo sapiens, UniProt P50548 1-548)
T1 sequence: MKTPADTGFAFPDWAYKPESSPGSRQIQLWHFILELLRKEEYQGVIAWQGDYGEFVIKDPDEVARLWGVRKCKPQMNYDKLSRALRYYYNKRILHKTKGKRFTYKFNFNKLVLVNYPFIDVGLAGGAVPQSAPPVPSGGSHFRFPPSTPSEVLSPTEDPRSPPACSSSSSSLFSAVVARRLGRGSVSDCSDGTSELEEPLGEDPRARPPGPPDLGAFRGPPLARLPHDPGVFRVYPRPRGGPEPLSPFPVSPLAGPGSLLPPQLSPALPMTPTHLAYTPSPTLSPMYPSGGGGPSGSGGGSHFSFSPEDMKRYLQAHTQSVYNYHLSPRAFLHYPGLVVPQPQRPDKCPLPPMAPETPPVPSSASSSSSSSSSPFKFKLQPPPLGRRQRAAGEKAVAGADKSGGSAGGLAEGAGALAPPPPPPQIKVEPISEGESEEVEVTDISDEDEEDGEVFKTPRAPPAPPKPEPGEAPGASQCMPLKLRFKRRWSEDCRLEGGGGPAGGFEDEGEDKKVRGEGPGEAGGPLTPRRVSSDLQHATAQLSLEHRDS
Procedure, shortened: (§1)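 In yeast, human transcription factors were expressed with a GST fusion, then pulled down on glutathione beads and given DNA barcodes. Pooled with a tag-only sample, they were exposed to 200 nmole of a 16-mer random double-stranded DNA library (Tris/NaCl/DTT/glycerol buffer, room temperature, 30 min), washed, crosslinked with 0.1% formaldehyde, proximity-ligated using BsaI/T4 ligase for 1 h at 37 °C, PCR-amplified and read on an Illumina NextSeq500. Each hexamer's frequency of reads for a factor, divided by the matching frequency for the tag-only sample, gives the binding signal.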

[2] = biological target: T2, ETV3L (Homo sapiens, UniProt Q6ZN32 1-361)
T2 sequence: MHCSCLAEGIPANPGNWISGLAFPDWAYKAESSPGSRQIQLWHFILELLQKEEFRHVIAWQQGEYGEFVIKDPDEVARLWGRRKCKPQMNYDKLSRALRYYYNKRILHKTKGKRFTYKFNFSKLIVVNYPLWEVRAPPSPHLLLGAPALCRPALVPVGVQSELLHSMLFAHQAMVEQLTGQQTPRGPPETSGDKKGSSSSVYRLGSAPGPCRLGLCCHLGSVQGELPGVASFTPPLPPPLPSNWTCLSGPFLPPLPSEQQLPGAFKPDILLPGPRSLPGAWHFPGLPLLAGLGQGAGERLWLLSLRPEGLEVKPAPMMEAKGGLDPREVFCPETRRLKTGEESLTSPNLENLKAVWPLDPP
Procedure, shortened: as §1

[3] = biological target: T3, ETS2 (Homo sapiens, UniProt P15036 1-469)
T3 sequence: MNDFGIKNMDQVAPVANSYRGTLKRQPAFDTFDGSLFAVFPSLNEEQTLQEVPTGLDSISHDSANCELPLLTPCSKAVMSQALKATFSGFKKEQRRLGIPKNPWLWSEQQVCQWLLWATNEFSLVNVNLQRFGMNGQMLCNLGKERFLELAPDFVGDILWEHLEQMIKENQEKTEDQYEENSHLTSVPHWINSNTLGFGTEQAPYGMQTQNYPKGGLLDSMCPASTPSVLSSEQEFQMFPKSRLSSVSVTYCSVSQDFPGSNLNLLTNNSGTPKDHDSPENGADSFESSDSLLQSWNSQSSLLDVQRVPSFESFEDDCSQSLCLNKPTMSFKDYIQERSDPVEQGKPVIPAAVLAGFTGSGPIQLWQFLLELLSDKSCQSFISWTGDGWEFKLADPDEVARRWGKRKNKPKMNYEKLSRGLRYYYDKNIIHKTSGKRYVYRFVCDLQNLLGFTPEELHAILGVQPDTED
Procedure, shortened: as §1

[4] = biological target: T4, SPDEF (Homo sapiens, UniProt O95238 1-335)
T4 sequence: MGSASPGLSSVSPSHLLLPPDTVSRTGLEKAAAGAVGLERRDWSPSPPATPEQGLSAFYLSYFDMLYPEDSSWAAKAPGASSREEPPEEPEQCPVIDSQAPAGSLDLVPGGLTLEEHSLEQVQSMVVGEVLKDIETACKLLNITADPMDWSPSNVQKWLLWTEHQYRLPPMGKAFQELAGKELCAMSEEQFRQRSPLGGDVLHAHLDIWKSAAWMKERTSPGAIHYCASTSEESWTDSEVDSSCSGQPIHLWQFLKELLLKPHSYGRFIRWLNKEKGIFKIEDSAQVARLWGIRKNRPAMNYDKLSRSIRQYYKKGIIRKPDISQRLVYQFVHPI
Procedure, shortened: as §1

[5] = biological target: T5, ETV7 (Homo sapiens, UniProt Q9Y603 1-341)
T5 sequence: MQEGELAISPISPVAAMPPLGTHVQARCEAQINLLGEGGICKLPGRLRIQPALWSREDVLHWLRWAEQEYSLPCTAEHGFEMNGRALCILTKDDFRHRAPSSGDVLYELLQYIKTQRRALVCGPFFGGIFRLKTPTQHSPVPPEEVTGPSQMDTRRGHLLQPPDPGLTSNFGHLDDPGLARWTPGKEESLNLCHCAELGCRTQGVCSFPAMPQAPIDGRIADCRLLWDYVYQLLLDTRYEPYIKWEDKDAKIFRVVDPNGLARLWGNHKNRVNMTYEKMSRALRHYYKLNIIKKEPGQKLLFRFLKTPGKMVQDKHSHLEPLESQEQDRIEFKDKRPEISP
Procedure, shortened: as §1

[6] = biological target: T6, ELF5 (Homo sapiens, UniProt Q9UKW6-2 1-255)
T6 sequence: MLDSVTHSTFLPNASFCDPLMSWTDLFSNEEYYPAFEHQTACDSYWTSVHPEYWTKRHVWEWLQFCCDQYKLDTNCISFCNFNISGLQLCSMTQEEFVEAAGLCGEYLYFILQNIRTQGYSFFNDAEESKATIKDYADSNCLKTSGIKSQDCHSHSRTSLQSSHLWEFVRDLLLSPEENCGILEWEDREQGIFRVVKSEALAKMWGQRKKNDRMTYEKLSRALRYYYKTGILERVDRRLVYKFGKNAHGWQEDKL
Procedure, shortened: as §1

[7] = biological target: T7, ETV3 (Homo sapiens, UniProt P41162-2 1-143)
T7 sequence: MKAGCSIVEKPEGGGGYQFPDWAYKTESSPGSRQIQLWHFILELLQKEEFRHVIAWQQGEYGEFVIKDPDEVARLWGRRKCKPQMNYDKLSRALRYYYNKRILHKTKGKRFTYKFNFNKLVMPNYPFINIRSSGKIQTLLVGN
Procedure, shortened: as §1

[8] = biological target: ETV6 (Homo sapiens, UniProt P41212 1-452)
Procedure, shortened: as §1

Sequence of ETV6 (P41212 whole entry): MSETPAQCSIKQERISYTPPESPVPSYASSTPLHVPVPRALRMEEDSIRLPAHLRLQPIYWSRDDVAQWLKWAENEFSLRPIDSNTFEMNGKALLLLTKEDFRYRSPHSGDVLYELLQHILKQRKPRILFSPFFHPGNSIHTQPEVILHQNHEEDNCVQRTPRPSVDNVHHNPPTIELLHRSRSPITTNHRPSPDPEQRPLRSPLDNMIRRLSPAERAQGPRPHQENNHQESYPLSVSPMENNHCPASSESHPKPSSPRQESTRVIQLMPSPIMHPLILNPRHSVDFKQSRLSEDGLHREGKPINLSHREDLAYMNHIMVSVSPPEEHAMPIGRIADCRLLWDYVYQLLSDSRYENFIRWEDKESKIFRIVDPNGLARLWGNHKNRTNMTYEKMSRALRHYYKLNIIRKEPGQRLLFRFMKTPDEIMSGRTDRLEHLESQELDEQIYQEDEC

TCCATC
binding signal [1]: 1.17 fold enrichment (6-mer frequency, TF over GST control)
binding signal [2]: 1.31 fold enrichment (6-mer frequency, TF over GST control)
binding signal [3]: 1.2 fold enrichment (6-mer frequency, TF over GST control)
binding signal [4]: 1.3 fold enrichment (6-mer frequency, TF over GST control)
binding signal [5]: 1.2 fold enrichment (6-mer frequency, TF over GST control)
binding signal [6]: 1.17 fold enrichment (6-mer frequency, TF over GST control)
binding signal [7]: 1.22 fold enrichment (6-mer frequency, TF over GST control)
binding signal [8]: 1.13 fold enrichment (6-mer frequency, TF over GST control)

GTTTAT
binding signal [1]: 1.17 fold enrichment (6-mer frequency, TF over GST control)
binding signal [2]: 1.26 fold enrichment (6-mer frequency, TF over GST control)
binding signal [3]: 1.1 fold enrichment (6-mer frequency, TF over GST control)
binding signal [4]: 1.11 fold enrichment (6-mer frequency, TF over GST control)
binding signal [5]: 1.19 fold enrichment (6-mer frequency, TF over GST control)
binding signal [6]: 1.14 fold enrichment (6-mer frequency, TF over GST control)
binding signal [7]: 1.1 fold enrichment (6-mer frequency, TF over GST control)
binding signal [8]: 1.18 fold enrichment (6-mer frequency, TF over GST control)

TTTCCA
binding signal [1]: 1.32 fold enrichment (6-mer frequency, TF over GST control)
binding signal [2]: 1.41 fold enrichment (6-mer frequency, TF over GST control)
binding signal [3]: 1.38 fold enrichment (6-mer frequency, TF over GST control)
binding signal [4]: 1.29 fold enrichment (6-mer frequency, TF over GST control)
binding signal [5]: 1.35 fold enrichment (6-mer frequency, TF over GST control)
binding signal [6]: 1.43 fold enrichment (6-mer frequency, TF over GST control)
binding signal [7]: 1.45 fold enrichment (6-mer frequency, TF over GST control)
binding signal [8]: 1.54 fold enrichment (6-mer frequency, TF over GST control)

AGCCTC
binding signal [1]: 1.22 fold enrichment (6-mer frequency, TF over GST control)
binding signal [2]: 1.32 fold enrichment (6-mer frequency, TF over GST control)
binding signal [3]: 1.3 fold enrichment (6-mer frequency, TF over GST control)
binding signal [4]: 1.14 fold enrichment (6-mer frequency, TF over GST control)
binding signal [5]: 1.31 fold enrichment (6-mer frequency, TF over GST control)
binding signal [6]: 1.16 fold enrichment (6-mer frequency, TF over GST control)
binding signal [7]: 1.15 fold enrichment (6-mer frequency, TF over GST control)
binding signal [8]: 1.18 fold enrichment (6-mer frequency, TF over GST control)

GTACTA
binding signal [1]: 1.21 fold enrichment (6-mer frequency, TF over GST control)
binding signal [2]: 1.05 fold enrichment (6-mer frequency, TF over GST control)
binding signal [3]: 1.13 fold enrichment (6-mer frequency, TF over GST control)
binding signal [4]: 1.1 fold enrichment (6-mer frequency, TF over GST control)
binding signal [5]: 1.09 fold enrichment (6-mer frequency, TF over GST control)
binding signal [6]: 1.13 fold enrichment (6-mer frequency, TF over GST control)
binding signal [7]: 1.09 fold enrichment (6-mer frequency, TF over GST control)
binding signal [8]: 1.15 fold enrichment (6-mer frequency, TF over GST control)

TAACTT
binding signal [1]: 1.32 fold enrichment (6-mer frequency, TF over GST control)
binding signal [2]: 1.47 fold enrichment (6-mer frequency, TF over GST control)
binding signal [3]: 1.38 fold enrichment (6-mer frequency, TF over GST control)
binding signal [4]: 1.28 fold enrichment (6-mer frequency, TF over GST control)
binding signal [5]: 1.25 fold enrichment (6-mer frequency, TF over GST control)
binding signal [6]: 1.44 fold enrichment (6-mer frequency, TF over GST control)
binding signal [7]: 1.41 fold enrichment (6-mer frequency, TF over GST control)
binding signal [8]: 1.32 fold enrichment (6-mer frequency, TF over GST control)
